# Most compounds without a hit are left out; they make up all but 12% or so of the library.
# BAZ2B inh: inhibitors of human BAZ2B bromodomain | Q9UIF8 | AlphaScreen BAZ2B-H3K14Ac peptide displacement | Potency, µM (series often up to 114 µM), inactives show at the top dose activity change, negative = inhibition, actives largely listed as inhibitors | 4.4% of 360,000 active; also: % is scaled to controls: 0 for no effect and ±100 for the full control effect; nearly all actives have a fitted effect of over 60% in size
#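 Multi-concentration screen (max 110 uM) measuring displacement of acetylated histone H3 peptide from BAZ2B by AlphaScreen, using 50 nM protein, 50 nM peptide and 10 ug/mL streptavidin donor plus Ni-chelate acceptor beads.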
# HP1b chromo inh: blocks HP1-beta chromodomain binding to methylated histone tails | AlphaScreen HP1-beta / biotin-H3K9me3 peptide binding | 0.56% of 390,000 active | AID 540317 | Potency, µM (titrated, usually from 114 µM), for the others: at the top dose activity change, negative = inhibition, hits mostly inhibitors | P83916; also: nearly all actives have a fitted effect of over 70% in size
# Target sequence (P83916 whole entry, looked up): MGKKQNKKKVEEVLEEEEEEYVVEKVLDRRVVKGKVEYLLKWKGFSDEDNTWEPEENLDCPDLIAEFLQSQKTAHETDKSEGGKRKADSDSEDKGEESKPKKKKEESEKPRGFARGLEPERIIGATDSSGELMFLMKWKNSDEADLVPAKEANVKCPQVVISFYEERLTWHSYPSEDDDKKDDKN
#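 AlphaScreen: HP1-beta (50 nM) preformed 30 min with biotin-H3(1-18)K9me3 peptide (50 nM) in PBS pH 7.4, 0.01% Tween-20. Compound added for 30 min at RT, then streptavidin donor/nickel chelate acceptor beads (10 ug/mL) for 30 min.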
# L3MBTL1 block: inhibitors of human L3MBTL1 | Q9Y468 | AlphaScreen L3MBTL1–H3K9me1 peptide binding | 0.66% of 230,000 active | Potency, µM (highest dose often 57.1 µM), without a hit: at the highest dose activity, negative = inhibition, hits mostly inhibitors | AID 485360; also: % is scaled to controls: 0 for no effect and ±100 for the full control effect; nearly all actives have a fitted effect of over 60% in size
#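 L3MBTL1 (50 nM) pre-complexed 30 min with biotinylated H3(1-15)K9me1 peptide (75 nM), then compounds added for 30 min at room temperature; AlphaScreen streptavidin donor/nickel chelate acceptor beads (10 ug/mL final) read after 30 min dark incubation.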
# Sfp PPTase inh: Sfp phosphopantetheinyl transferase inhibition | Q9F4F7 | Biochemical Sfp PPTase activity, qHTS | Potency, µM, without a hit: largest response in the series, negative = inhibition, actives largely listed as inhibitors | 3.5% of 310,000 active;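 also: the enzyme is Sfp with the accession as filed and its product quenches rhodamine fluorescence; 0% = enzyme reaction without inhibitor and -100% = no enzyme wells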
#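 With Hepes-Na pH 7.6 buffer containing 10 mM MgCl2, Sfp (15 nM) modified BHQ-2-YbbR (12.5 uM) using rhodamine-CoA (5 uM). Two reads 30 minutes apart at 525/598 nm yielded each well's rate.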
# JMJD2A Tudor: blocks the human JMJD2A Tudor domain. AlphaScreen JMJD2A-Tudor / H3K4me3 peptide binding. Potency, µM (series often up to 114 µM), for inactives: at the highest dose activity change, negative = inhibition, usual class: inhibitors. 4.4% of 390,000 active. AID 504339; also: % is scaled to controls: 0 for no effect and ±100 for the full control effect; nearly all actives have a fitted effect of over 50% in size
# G9a inh: inhibitors of human histone lysine methyltransferase G9a. Q96KQ7. Potency, µM (titrated, usually from 102 µM), for the others: at the highest dose activity, negative = inhibition, hits mostly inhibitors. 8.8% of 350,000 active. AID 504332. G9a H3K9 monomethylation, AlphaScreen, 2 h; also: % is scaled to controls: 0 for no effect and ±100 for the full control effect; nearly all actives have a fitted effect of over 75% in size
# Target sequence (Q96KQ7 913-1193 limits assumed): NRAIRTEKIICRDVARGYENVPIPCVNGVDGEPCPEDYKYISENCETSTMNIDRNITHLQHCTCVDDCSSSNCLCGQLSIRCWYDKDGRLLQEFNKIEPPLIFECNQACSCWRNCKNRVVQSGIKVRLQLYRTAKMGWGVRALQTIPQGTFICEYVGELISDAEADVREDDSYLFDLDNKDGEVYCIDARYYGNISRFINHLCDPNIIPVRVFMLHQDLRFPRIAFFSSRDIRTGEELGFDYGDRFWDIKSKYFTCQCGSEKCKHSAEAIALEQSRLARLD
#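 G9a (20 nM) preincubated 15 min RT with compounds, then 500 nM biotinylated H3K9 peptide and 20 uM SAM added; 2 h RT reaction. Monomethyl-H3K9 product detected by AlphaScreen with anti-H3K9me1 antibody, streptavidin donor and anti-rabbit IgG acceptor beads.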
# * = called active by the depositor; u = inconclusive; x = not tested or not shown; ! = a repeat was not active; [ ] = remark or other dose. Calls follow the shape of the dose curve; as a rule, active = well fitted curve in the direction sought with a large enough effect; inconclusive = small, poorly fitted or top-dose-only effect, or another doubt; inactive = no such curve, though single readings can be large; an effect the other way counts as inactive or inconclusive. Potency is read from the fitted curve at half-maximal effect.
SMILES,BAZ2B inh,HP1b chromo inh,L3MBTL1 block,Sfp PPTase inh,JMJD2A Tudor,G9a inh
COc1cccc(NC(=O)Cc2nnc(SCCOc3ccccc3)n2C)c1,10%,10%,x,10%,-14%,-36%[12.7 µM]
CCCn1c(=O)c2ccccc2n2c(SCC(=O)c3ccccc3)nnc12,-28%,11%,x,2%,25µM*,u
CCN(CC)CCN(C(=O)Cn1nnc(-c2ccc(C)o2)n1)C(C(=O)NC1CCCC1)c1ccc(F)cc1 (stereo not given),-13%,-10%,x,7%,-7%,u
Cc1ccc(-c2cc(-c3ccccc3)nc(NN)n2)cc1,-11%,19%,-5%,-16%,u,20%
CC(Sc1nnc(-c2ccco2)n1C)C(=O)Nc1nccs1 (stereo not given),-33%,21%,3%,x,32µM*,-31%
CCCC1=Nc2cc(C(=O)N3CCN(c4ccccn4)CC3)ccc2Sc2ccc(C)cc21,u,0%,x,0%,u,16µM*
Cc1sc(NC(=O)c2ccco2)c(C(Nc2ccccn2)c2ccccc2)c1C (stereo not given),-36%,-20%,-1%,0%,-42%,45µM*
COc1ccc(S(=O)(=O)c2c(N)n(Cc3ccco3)c3nc4ccccc4nc23)cc1,-23%,42%,28µM*,56µM*,-20%,45µM*
O=C(NCCCN1CCOCC1)c1ccc2c(c1)N(Cc1ccccc1)C(=O)c1ccccc1S2,-20%,27%,x,5%,-11%,-10%
COc1cc(/C=C/C(=O)O)cc(S(=O)(=O)Nc2ccc3c(c2)OCO3)c1OC,-21%,40%,1%,18%,-10%,-5%
CC(=O)Nc1ccc(S(=O)(=O)NCc2ccncc2)cc1,u,30%,-2%,-12%,-4%,6%[12.7 µM]
COCCNC(=O)C(c1ccc(C)o1)N(CC1CCCO1)C(=O)Cn1nnc2ccccc21 (stereo not given),-9%,67%,1%,-7%,-22%,50µM*
COc1ccc(C2C=C(Nc3ccccc3)C(=O)N2c2ccccc2)cc1OC (stereo not given),-38%,7%,-5%,u,-23%,8.9µM*
CCOc1ccccc1C(=O)N/N=C/c1ccoc1,u,14%,x,16%,-25%,12%
CCn1[nH]c(=O)c(=Nc2c(C)n(C)n(-c3ccccc3)c2=O)cc1-c1ccc(Cl)cc1,-18%,7%,-2%,14%,9%,6%[59 µM]
CCCCn1c(NCc2cccs2)nc2ccccc21,-2%,55%,4%,u,1%,x
CN(CCc1ccccn1)C(=S)NC(=O)c1ccco1,u,1%,13%,u,-7%,20µM*
CC1=C(C(=O)Nc2cccc(C(=O)NCc3ccccc3C)c2)SCCO1,u,29%,x,5%,-35%,10%
Cc1ccc(SCC(=O)Nc2ccc(S(=O)(=O)Nc3nccs3)cc2)cc1,u,-5%,-14%,5%,-27%,13µM*
Cc1cc(C)n2nc(SCc3ccccc3)nc2n1,1%,45%,12%,1%,8%,2%
CCN1CCN(C(=O)C(C)Nc2ccc(OC)cc2OC)CC1 (stereo not given),u,2%,-8%,7%,u,45µM*
CCOC(=O)C1(CCOC)CCN(Cc2cnc(-c3cccc(C)c3)nc2)CC1,-1%,29%,-3%,2%,-27%,45µM*
C[n+]1ccc(C(=O)Nc2ccccc2Cl)cc1,u,-2%,u,4%,u,25µM*
Clc1ccc(CO/N=C2\CCCc3nonc32)cc1,144%,81%,6%,-3%,71µM*,111%
C[C@@H]1CCC2[C@@H](C)[C@@H](O)O[C@@H]3O[C@@]4(C)CC[C@@H]1[C@@]23OO4 (stereo not given in full),x,x,x,7%,x,25%[59 µM]
SMILES,BAZ2B inh,HP1b chromo inh,L3MBTL1 block,Sfp PPTase inh,JMJD2A Tudor,G9a inh
Cc1ccn2c(Nc3ccc4c(c3)OCO4)c(-c3ccc(C)o3)nc2c1,-35%,18%,x,x,u,16µM*
Nc1nnnn1CC(=O)N/N=C/c1cc([N+](=O)[O-])ccc1O,19%,30%,0.16µM*,-35%,20µM*,24%
CC(Sc1ccc([N+](=O)[O-])cn1)C(=O)Nc1nccs1 (stereo not given),-28%,19%,x,-27%,-20%,7.9µM*
CCN(CC)C(=O)[C@H]1C[C@H](CC(=O)NC(C)(C)C)C(=O)N2CCc3c([nH]c4cc(-c5ccco5)ccc34)[C@]12C,x,3%,-8%,x,u,x
Cc1ccccc1OCCC(=O)N1CCN(S(=O)(=O)c2ccc(F)cc2)CC1,-12%,24%,x,3%,-1%,50%
Cc1ccc(S(=O)(=O)N2CCN(c3nc(C#N)nc4ccccc34)CC2)cc1,x,x,x,x,-11%,x
CCS(=O)(=O)C1=NSC2=NC(=O)/C(=C\c3ccc(OC(=O)c4ccco4)cc3)C(=N)N21,u,8%,x,-7%,-19%,45µM*
O=C(NN=C1CCCCCCC1)c1ccc(F)cc1,-13%,-9%,5%[11.4 µM],-5%,u,-8%
c1ccc(C[C@H]2CN=C(Nc3ccccc3)N2CCCC2CCCC2)cc1,u,26%,0%,-27%,-30%,45µM*
CC(=O)Nc1ccc2nc(SCC(=O)Nc3ccc(N4CCOCC4)c(Cl)c3)sc2c1,11µM*,22%,-8%,-29%,-21%,43%[0.501 µM]
COc1cccc(C(c2sc3ncnn3c2O)N2CC(C)OC(C)C2)c1 (stereo not given),-1%,33%,17%,-13%,-4%,-10%[59 µM]
CC(=O)Nc1cccc(NC(=O)Cc2cccs2)c1,u,20%,-7%,2%,-25%,79µM*
C=CCn1c(-c2ccncc2)n[nH]c1=S,u,36%,-1%,-23%,16µM*,x
Clc1cccc(OCCn2cncn2)c1Cl,56µM*,-35%,2%[11.4 µM],-26%,-3%[11.4 µM],u
COCCCN1C(=O)c2[nH]nc(-c3ccccc3O)c2C1c1ccc(OCc2ccccc2)cc1 (stereo not given),u,4%,x,x,u,-47%[59 µM]
CCOc1ccc(C2c3[nH]c4ccccc4c3CCN2C(=O)CSc2ccccc2)cc1 (stereo not given),-28%,-10%[57 µM],x,x,u,-1%[59 µM]
CC(C)Cn1c(-c2ccco2)n[nH]c1=S,u,-8%,x,-17%,4µM*,7.1µM*
